# ± gives the standard deviation.
# T1: HaloTag-ATRX ADD domain (163-292)
# T1 chain: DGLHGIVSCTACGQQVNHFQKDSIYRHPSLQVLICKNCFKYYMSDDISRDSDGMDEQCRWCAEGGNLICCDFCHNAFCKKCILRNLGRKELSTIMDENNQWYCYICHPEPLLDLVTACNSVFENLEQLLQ
# B1: Unmod H1 variant K K S T D H P K Y S D M I (peptide)
# chain: KKSTDHPKYSDMI
# B2: Unmod H1 variant A K P K R A K A S K K S T (peptide)
# chain: AKPKRAKASKKST
# B3: Unmod H1 variant P K K A P V K P K A K S S (peptide)
# chain: PKKAPVKPKAKSS
# B4: Unmod H1 variant A K K K L A A T P K K A K (peptide)
# chain: AKKKLAATPKKAK
# B5: H4 53-65 E T R G V L Kme3 V F L E N V (peptide)
# chain: ETRGVLKVFLENV
# B6: Unmod H1 variant D S Q I K L S I K R L V T (peptide)
# chain: DSQIKLSIKRLVT
# B7: Unmod H1 variant K A K P V K A S K P K K A (peptide)
# chain: KAKPVKASKPKKA
# B8: Unmod H1 variant S H Y K V G E N A D S Q I (peptide)
# chain: SHYKVGENADSQI
# B9: Unmod H1 variant S D M I V A A I Q A E K N (peptide)
# chain: SDMIVAAIQAEKN
# B10: Unmod H1 variant T P K K A S K P K K A A S (peptide)
# chain: TPKKASKPKKAAS
# Target: T1, HaloTag-ATRX ADD domain (163-292)
# Assay: peptide microarray binding signal (635 nm), min-max normalized on array (fraction of array maximum); higher = stronger binding
# Details: peptide region: Unmod H1 variant; binder concentration: 50 nM
# Summary of the method: (§1)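 Arrays carried histone 13-mer peptide–cellulose conjugates printed in triplicate on nitrocellulose alongside a Cy3 tracer. After overnight blocking at 4°C, they were incubated for 1 h at 4°C with biotin-labelled HaloTag reader fusions (10 nM to 1 μM) plus streptavidin-Alexa Fluor 647, or with rabbit histone antibodies (1:10,000 to 1:2,000) plus anti-rabbit Alexa 647. Scanning on an Axon GenePix 4000B used 635 nm for signal and 532 nm for misprints. The binding signal reported is each triplicate's mean spot intensity after per-library min-max scaling.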
row,Binder,peptide microarray binding signal
1,B1,0.01 ± 7.3e-05
2,B2,0.0106 ± 0.0005
3,B3,0.0131 ± 0.00065
4,B4,0.01188 ± 3e-05
5,B6,0.0155 ± 0.00047
6,B7,0.01229 ± 0.00011
7,B8,0.00937 ± 0.00014
8,B9,0.0102 ± 0.00022
9,B10,0.0118 ± 0.00065

# Same assay, conditions: peptide region: Unmod H1 variant; binder concentration: 500 nM
row,Binder,peptide microarray binding signal
1,B1,0.00895 ± 0.0005
2,B2,0.018 ± 0.00086
3,B3,0.0107 ± 0.00047
4,B4,0.0112 ± 0.00064
5,B6,0.0281 ± 0.00085
6,B7,0.00971 ± 0.00061
7,B8,0.00671 ± 0.00048
8,B9,0.00514 ± 0.00038
9,B10,0.00967 ± 0.00036

# Target: HaloTag-ING2 PHD (mouse Ing2 200-280)
# Assay: as above
# Details: peptide region: Unmod H1 variant; binder concentration: 10 nM
# Summary of the method: as §1
row,Binder,peptide microarray binding signal
1,B1,0.00269 ± 3e-05
2,B2,0.00334 ± 4.8e-05
3,B3,0.00245 ± 0.0001
4,B4,0.00203 ± 2.1e-05
5,B6,0.003819 ± 3.5e-05
6,B7,0.00292 ± 7.4e-05
7,B8,0.00197 ± 2.3e-05
8,B9,0.00555 ± 0.00034
9,B10,0.00167 ± 1.7e-05

# Same assay, conditions: peptide region: Unmod H1 variant; binder concentration: 100 nM
row,Binder,peptide microarray binding signal
1,B1,0.00418 ± 0.00013
2,B2,0.00638 ± 0.0014
3,B3,0.00496 ± 0.0015
4,B4,0.00397 ± 0.00028
5,B6,0.00801 ± 0.00074
6,B7,0.00574 ± 0.00036
7,B8,0.00298 ± 0.00012
8,B9,0.00326 ± 5.1e-05
9,B10,0.00489 ± 0.00044

# Target: anti-H3K4me3 antibody ab8580
# Assay: as above
# Details: peptide region: Unmod H1 variant; binder concentration: 1:2,000 dilution
# Summary of the method: as §1
row,Binder,peptide microarray binding signal
1,B1,0.000717 ± 7.3e-05
2,B2,0.000378 ± 1.4e-05
3,B3,0.00034 ± 2.1e-05
4,B4,0.000415 ± 8.4e-06
5,B6,0.000623 ± 3.1e-05
6,B7,0.00051 ± 8.6e-06
7,B8,0.000227 ± 4.2e-06
8,B9,0.00111 ± 2.4e-05
9,B10,0.000698 ± 3.6e-05

# Same assay, conditions: peptide region: Unmod H1 variant; binder concentration: 1:10,000 dilution
row,Binder,peptide microarray binding signal
1,B1,0.000856 ± 1.8e-05
2,B2,0.000913 ± 2.8e-05
3,B3,0.000685 ± 7.2e-06
4,B4,0.000799 ± 2.2e-05
5,B6,0.00137 ± 1.3e-05
6,B7,0.000685 ± 7.2e-06
7,B8,0.000571
8,B9,0.00126 ± 4.3e-05
9,B10,0.000571

# Target: anti-H3K9me3 antibody ab8898
# Assay: as above
# Details: peptide region: Unmod H1 variant; binder concentration: 1:2,000 dilution
# Summary of the method: as §1
row,Binder,peptide microarray binding signal
1,B1,0.000196 ± 2.1e-06
2,B2,0.000347 ± 7e-06
3,B3,0.000362 ± 1.9e-05
4,B4,0.000272
5,B6,0.000513 ± 9.7e-06
6,B7,0.000196 ± 2.1e-06
7,B8,0.000181
8,B9,0.000559 ± 2.9e-05
9,B10,0.000181

# Same assay, conditions: peptide region: Unmod H1 variant; binder concentration: 1:10,000 dilution
row,Binder,peptide microarray binding signal
1,B1,0.00075 ± 7.9e-06
2,B2,0.000634
3,B3,0.000865 ± 2.4e-05
4,B4,0.00098 ± 4.6e-05
5,B6,0.00127 ± 2.5e-05
6,B7,0.000692 ± 7.3e-06
7,B8,0.000404 ± 4.4e-06
8,B9,0.00104 ± 2.1e-05
9,B10,0.000519 ± 5.6e-06

# Target: T1, HaloTag-ATRX ADD domain (163-292)
# Assay: as above
# Details: peptide region: H4 53-65; peptide modifications: H4K59me3; binder concentration: 50 nM
# Summary of the method: as §1
row,Binder,peptide microarray binding signal
1,B5,0.00755 ± 0.00027

# Same assay, conditions: peptide region: H4 53-65; peptide modifications: H4K59me3; binder concentration: 500 nM
row,Binder,peptide microarray binding signal
1,B5,0.00719 ± 0.00011

# Target: HaloTag-ING2 PHD (mouse Ing2 200-280)
# Assay: as above
# Details: peptide region: H4 53-65; peptide modifications: H4K59me3; binder concentration: 10 nM
# Summary of the method: as §1
row,Binder,peptide microarray binding signal
1,B5,0.0074 ± 5.7e-05

# Same assay, conditions: peptide region: H4 53-65; peptide modifications: H4K59me3; binder concentration: 100 nM
row,Binder,peptide microarray binding signal
1,B5,0.006945 ± 4.9e-05

# Target: anti-H3K4me3 antibody ab8580
# Assay: as above
# Details: peptide region: H4 53-65; peptide modifications: H4K59me3; binder concentration: 1:2,000 dilution
# Summary of the method: as §1
row,Binder,peptide microarray binding signal
1,B5,0.00549 ± 0.00064

# Same assay, conditions: peptide region: H4 53-65; peptide modifications: H4K59me3; binder concentration: 1:10,000 dilution
row,Binder,peptide microarray binding signal
1,B5,0.00616 ± 0.00023

# Target: anti-H3K9me3 antibody ab8898
# Assay: as above
# Details: peptide region: H4 53-65; peptide modifications: H4K59me3; binder concentration: 1:2,000 dilution
# Summary of the method: as §1
row,Binder,peptide microarray binding signal
1,B5,0.017 ± 0.0023

# Same assay, conditions: peptide region: H4 53-65; peptide modifications: H4K59me3; binder concentration: 1:10,000 dilution
row,Binder,peptide microarray binding signal
1,B5,0.0133 ± 0.00048

# — the supplement of paper PMC4022240
